# PMC5540273 (PLoS ONE, 2017)
# Where “and” joins values, the source holds several entries; their conditions need not be identical. Equal entries are not always repeated. Where two headings read alike, the source gives them in different places.
# Key:
# [1] = tested on: MYO3B; conditions: concentration: 1 μM, replicates: in singlicate, n = 1
# [2] = tested on: T1, NDR1; conditions: concentration: 1 μM, replicates: in singlicate, n = 1
# T1 construct: gene STK38
# [3] = tested on: NDR2; conditions: concentration: 1 μM, replicates: in singlicate, n = 1
# [4] = tested on: NEK10; conditions: concentration: 1 μM, replicates: in singlicate; n = 1
# [5] = tested on: NEK11; conditions: concentration: 1 μM, replicates: in singlicate; n = 1
# [6] = tested on: NEK1; conditions: concentration: 1 μM, replicates: in singlicate, n = 1
# [7] = tested on: NEK2; conditions: concentration: 1 μM, replicates: in singlicate, n = 1
# [8] = tested on: NEK3; conditions: concentration: 1 μM, replicates: in singlicate, n = 1
# [9] = tested on: NEK4; conditions: concentration: 1 μM, replicates: in singlicate; n = 1
# [10] = tested on: NEK5; conditions: concentration: 1 μM, replicates: in singlicate, n = 1
# [11] = tested on: NEK6; conditions: concentration: 1 μM, replicates: in singlicate; n = 1
# [12] = tested on: NEK7; conditions: concentration: 1 μM, replicates: in singlicate, n = 1
# [13] = tested on: NEK9; conditions: concentration: 1 μM, replicates: in singlicate, n = 1
# [14] = tested on: T2, NIK; conditions: concentration: 1 μM, replicates: in singlicate, n = 1
# T2 construct: gene MAP3K14
# [15] = tested on: T3, NIM1; conditions: concentration: 1 μM, replicates: in singlicate, n = 1
# T3 construct: gene MGC42105
# [16] = tested on: NLK; conditions: concentration: 1 μM, replicates: in singlicate, n = 1
# [17] = tested on: T4, OSR1; conditions: concentration: 1 μM, replicates: in singlicate; n = 1
# T4 construct: gene OXSR1
# [18] = tested on: PAK1; conditions: concentration: 1 μM, replicates: in singlicate, n = 1
# [19] = tested on: PAK2; conditions: concentration: 1 μM, replicates: in singlicate, n = 1
# [20] = tested on: PAK3; conditions: concentration: 1 μM, replicates: in singlicate, n = 1
# 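Further: KINOMEscan kinase panel screen.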
smiles,measurement,setting,value
Cl.Cl.Cl.Fc1ccc(-c2ncn(C3CCNCC3)c2-c2ccnc(Nc3ccccc3)n2)cc1 [SB-238039],%Inh,[1]; 1 µM,20% and 21%
same,%Inh,[2]; 1 µM,37% and 6%
same,%Inh,[3]; 1 µM,8% and 0%
same,%Inh,[4],0%
same,%Inh,[5],0%
same,%Inh,[6]; 1 µM,15% and 0%
same,%Inh,[7]; 1 µM,0% and 2%
same,%Inh,[8]; 1 µM,23% and 29%
same,%Inh,[9],0%
same,%Inh,[10]; 1 µM,0% and 15%
same,%Inh,[11],0%
same,%Inh,[12]; 1 µM,0% and 24%
same,%Inh,[13]; 1 µM,0% and 19%
same,%Inh,[14]; 1 µM,5% and 12%
same,%Inh,[15]; 1 µM,35% and 19%
same,%Inh,[16]; 1 µM,90.5% and 89%
same,%Inh,[17],14%
same,%Inh,[18]; 1 µM,16% and 0%
same,%Inh,[19]; 1 µM,51% and 14%
same,%Inh,[20]; 1 µM,43% and 50%
CC(C)(C)n1cnc2c(N)ncnc21 [SKF-97359],%Inh,[1],5%
same,%Inh,[2],0%
same,%Inh,[3],0%
same,%Inh,[4],12%
same,%Inh,[5],14%
same,%Inh,[6],0%
same,%Inh,[7],0%
same,%Inh,[8],42%
same,%Inh,[9],0%
same,%Inh,[10],0%
same,%Inh,[11],0%
same,%Inh,[12],0%
same,%Inh,[13],0%
same,%Inh,[14],33%
same,%Inh,[15],17%
same,%Inh,[16],2%
same,%Inh,[17],0%
same,%Inh,[18],0%
same,%Inh,[19],0%
same,%Inh,[20],0%
NCC(NC(=O)c1cc(-c2cn[nH]c2)c(-c2ccnc3[nH]ccc23)s1)c1ccccc1.O=C(O)C(F)(F)F.O=C(O)C(F)(F)F (stereo not shown) [GSK1325775],%Inh,[1],0%
same,%Inh,[2],65%
same,%Inh,[3],70%
same,%Inh,[4],50%
same,%Inh,[5],15%
same,%Inh,[6],72%
same,%Inh,[7],43%
same,%Inh,[8],7%
same,%Inh,[9],0%
same,%Inh,[10],57%
same,%Inh,[11],0%
same,%Inh,[12],0%
same,%Inh,[13],10%
same,%Inh,[14],28%
same,%Inh,[15],38%
same,%Inh,[16],0%
same,%Inh,[17],4%
same,%Inh,[18],19%
same,%Inh,[19],32%
same,%Inh,[20],39%
Cc1nnc(-c2ccc3ncc(-c4ccc(S(C)=O)cc4)n3c2)o1 (stereo not shown),%Inh,[1],0%
same,%Inh,[2],0%
same,%Inh,[3],0%
same,%Inh,[4],0%
same,%Inh,[5],0%
same,%Inh,[6],0%
same,%Inh,[7],12%
same,%Inh,[8],36%
same,%Inh,[9],0%
same,%Inh,[10],0%
same,%Inh,[11],12%
same,%Inh,[12],0%
same,%Inh,[13],0%
same,%Inh,[14],0%
same,%Inh,[15],0%
same,%Inh,[16],0%
same,%Inh,[17],9%
same,%Inh,[18],17%
same,%Inh,[19],3%
same,%Inh,[20],0%
Fc1ccc(-c2ncn(CCCN3CCOCC3)c2-c2cccnc2)cc1 [SB-211743],%Inh,[1],17%
same,%Inh,[2],33%
same,%Inh,[3],10%
same,%Inh,[4],14%
same,%Inh,[5],0%
same,%Inh,[6],0%
same,%Inh,[7],0%
same,%Inh,[8],15%
same,%Inh,[9],0%
same,%Inh,[10],0%
same,%Inh,[11],0%
same,%Inh,[12],0%
same,%Inh,[13],0%
same,%Inh,[14],41%
same,%Inh,[15],0%
same,%Inh,[16],3%
same,%Inh,[17],0%
same,%Inh,[18],15%
same,%Inh,[19],23%
same,%Inh,[20],0%
